An excerpt weighted towards active compounds, which were near 9.3% of everything screened.
VACV Venus inh: vaccinia inhibition (Venus reporter); Vaccinia virus Venus reporter expression, fluorescence; Potency, µM (series often up to 36.5 µM), without a hit: top-dose activity change, negative = inhibition, hits mostly inhibitors; 330,000 tested, 0.46% active; AID 720580; calls by dose curve; tested in A549 cells; also: potency is read from the fitted curve at half-maximal effect; nearly all actives have a fitted effect of over 30% in size
FMDV inh: antivirals against foot and mouth disease virus. FMDV antiviral cell-based qHTS. Potency, µM (highest dose often 57.9 µM), without a hit: at the highest dose activity change, negative = inhibition, usual class: inhibitors. 410,000 tested, 1.2% active. AID 1159524; calls by dose curve; tested in HEK293T cells; also: read-out not given here; potency is read from the fitted curve at half-maximal effect; nearly all actives have a fitted effect of over 45% in size
HCMV inh: inhibitors of human cytomegalovirus; activity change, negative = inhibition, % at 57.5 µM; HFF cells, HCMV-luciferase reporter, 72 h; hits give low values; 410,000 tested, 4.5% active; AID 1259415; in the data active = activity change below about -60%; inconclusive = no clear call, values can overlap the other calls; inactive = above about -39%
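Compounds were evaluated in HFFs infected with an HCMV luciferase reporter virus (MOI 1 PFU/cell). Luciferase in lysates collected 72 h post infection served as the replication measure.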
VACV mCherry inh: inhibitors of vaccinia virus infection (mCherry reporter signal); Vaccinia virus mCherry reporter infection, fluorescence; Potency, µM (doses to about 36.5 µM), for inactives: at the top dose activity change, negative = inhibition, hits mostly inhibitors; 310,000 tested, 0.63% active; calls by dose curve; tested in A549 cells; also: potency is read from the fitted curve at half-maximal effect; nearly all actives have a fitted effect of over 35% in size
Sm TGR inh: inhibitors of Schistosoma mansoni thioredoxin glutathione reductase; purified TGR, DTNB reduction, TNB absorbance 405 nm; Q962Y6; 360,000 tested, 3% active; AID 485364; Potency, µM (doses to about 114 µM), for the others: at the top dose activity change, negative = inhibition, hits mostly inhibitors; also: potency is read from the fitted curve at half-maximal effect; nearly all actives have a fitted effect of over 60% in size
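Kinetic colorimetric format: TGR-catalysed, NADPH-driven DTNB reduction monitored via TNB absorbance. Enzyme dispensed at 20 nM; compound exposure 15 min at room temperature before reaction start.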
HCV inh: inhibitors of hepatitis C virus infection; 340,000 tested, 3.4% active; Huh7.5.1 HCVcc-Cre infection, luciferase reporter, 44 h; Potency, µM (top dose mostly 41.8 µM), for the others: at the top dose activity change, negative = inhibition, most hits filed as inhibitors; also: potency is read from the fitted curve at half-maximal effect
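Cells (1,000/well) were plated 4 h before compound, then infected with HCVcc-Cre virus (~0.5 moi). After 44 h further culture, infection was read as luciferase luminescence following a 15 min substrate incubation at room temperature.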
* hit, by the source's call; i = inactive; ? = inconclusive; . = no result shown; ! = repeats disagree. Unless noted, calls follow the shape of the dose curve; as a rule, active = well fitted curve in the direction sought with a large enough effect; inconclusive = small, poorly fitted or top-dose-only effect, or another doubt; inactive = no such curve, though single readings can be large; an effect the other way counts as inactive or inconclusive. % is scaled to controls: 0 for no effect and ±100 for the full control effect.

SMILES	VACV Venus inh	FMDV inh	HCMV inh	VACV mCherry inh	Sm TGR inh	HCV inh
CN(c1ccccc1)c1nc(N)c(C#N)c(CC#N)c1C#N	-4%	?	22	-1%	-18%	10%
COc1cc(C2CC(=O)Nc3c2c(C)nn3-c2nc(C)cc(C)n2)cc(OC)c1O (stereo not given)	-14%	8%	7	2%	1%	.
COc1ccc(-c2cccc(NC(=O)c3cccs3)c2)nn1	-17%	4%	-14	-2%	0%	3.5µM*
Cc1nc(N2CCN(S(=O)(=O)c3ccccc3C#N)CC2)c2c(-c3cccs3)csc2n1	.	?	-38	.	-9%	10µM*
C#CCOc1cc(C2C3=C(COC3=O)Nc3cc4c(cc32)OCO4)ccc1OC (stereo not given)	.	-21%	4	.	-5%	-4%
COc1cccc(N2C(=O)C3CC=C(Cl)CC3C2=O)c1 (stereo not given)	.	-18%	2	.	-28%	5%
CC(CNC(=O)c1ccc2c(c1)OCO2)c1ccc([N+](=O)[O-])cc1 (stereo not given)	-11%	-14%	-63*	-9%	-6%	-12%
COC(=O)[C@@H](C)NC(=O)c1ccc2oc(CCc3ccccc3)nc2c1	.	47%	42	.	12%	-4%
COc1ccc(NC(=O)Cn2ncc(Cl)c(Cl)c2=O)cc1S(=O)(=O)N1CCOCC1	-15%	40µM*	-100*	-2%	10µM*	8.9µM*
O=C(Cn1c(=O)cnc2ccccc21)NC1CCC(O)CC1 (stereo not given)	3%	3%	-30	-10%	-3%	3%
Cc1ccccc1NS(=O)(=O)c1cc(C(=O)Nc2ccccc2-c2ccccc2)ccc1Cl	-20%	10%	8	i	-8%	11µM*
COc1ccc(N2CCN(C3CC(=O)N(Cc4ccccc4)C3=O)CC2)cc1 (stereo not given)	-9%	-16%	-25	-13%	-3%	6%
Cc1ccccc1OCCn1cc(C(=O)c2ccco2)c2ccccc21	-4%	-10%	-3	-5%	-2%	.
CCNC(=O)c1ccc2c(c1)C1C3CCC(C3)C1C(c1ccccc1)N2 (stereo not given)	?	-18%	-63*	?	6%	10%
Cc1cc2oc(C(=O)Nc3ccc(S(=O)(=O)Nc4nccs4)cc3)cc(=O)c2cc1Cl	.	-8%	-79*	.	1%	6%
Cc1nc(N2CCN(c3ccccc3)CC2)c2c3c(sc2n1)CCC3	.	.	.	.	9%	.
COc1ccc(NS(=O)(=O)c2cc(NC(=O)CCNC(C)=O)ccc2N2CCOCC2)cc1	-5%	57%	-12	-8%	-2%	-4%
C[C@@H](C(=O)OCC(=O)NCCc1ccc(S(N)(=O)=O)cc1)N1C(=O)C2CCCCC2C1=O (stereo not given in full)	.	-3%	-80*	.	16%	-9%
O=C(Nc1nnc(-c2ccco2)s1)c1ccccc1	-10%	-38%	26	-13%	25µM*	18%
O=C(/C=C/c1ccc(Cl)cc1Cl)Nc1ccncc1	-20%	41%	-4	-27%	7%	?
CCOC(=O)c1sc(NC(=O)CCN2CCN(CC)CC2)c(C(=O)OCC)c1C	4%	-6%	6	-13%	-1%	10µM*
CCCCNC(=O)c1onc(CSc2cc(C)ccc2C)c1C(=O)O	-9%	?	60	-14%	10%	24%
Cc1ccc([C@H]2C(C#N)=C(N)Oc3cc(C)oc(=O)c32)o1	4%	25µM*	17	4%	-35%	4%
COc1ccc(CNC(=O)COc2ccc(C(=O)c3ccc(F)cc3)cc2)cc1	-22%	0%	-20	?	-1%	?
CCOC(=O)c1cnc(SSc2ncc(C(=O)OCC)c(N)n2)nc1N	.	-13%	30	.	50µM*	?
CC1CCCCC1NS(=O)(=O)CCNC(=O)c1ccc2c(c1)OCO2 (stereo not given)	-6%	8%	28	i	-17%	10%

High-throughput results from PubChem.
